Laboratory results from PubChem BioAssay (NCATS).
Results filed as inconclusive are left out. Where a call stands in place of a potency, no number is given. Active and inactive are the calls of the source. The call rests on the fitted dose curve.

Experiments:
[1] = Cytotoxicity counterscreen for inhibitors of SARS-CoV-2 cell entry (AID 1645845); details: outcome: dose series up to 57.1 µM unless noted; further: nearly all actives have a fitted effect of over 50% in size
Outline: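 48 h compound treatment (after 1 h preincubation), HEK293-ACE2 cells, 37 C/5% CO2; ATP luminescence endpoint; normalized to cell wells and media blanks.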

[2] = Primary qHTS to identify inhibitors of SARS-CoV-2 cell entry (AID 1645846); details: SARS-CoV-2 pseudovirus cell entry assay, luminescence; activity change, negative = inhibition: at 57.1 µM (top of the series) unless noted; further: nearly all actives have a fitted effect of over 45% in size
Outline: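 HEK293 cells stably expressing human ACE2, pre-treated 1 h with compound, then infected with MLV particles pseudotyped with Wuhan-Hu-1 spike (C-terminal 19-aa truncation). Luciferase luminescence after 48 h at 37 °C, normalised to spike PP and bald PP.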
Potency means the concentration at half of the fitted maximal effect.

CCOC(=O)N[C@@H]1CC[C@@H]2[C@@H](C1)C[C@H]1C(=O)O[C@H](C)[C@H]1[C@H]2/C=C/c1ccc(-c2cccc(F)c2)cn1
Potency [1]: inactive | Potency [2]: 28.2 µM (active)

COc1ccc(-c2cc(C(O)C3CCCCN3)c3ccccc3n2)cc1 (stereo not drawn)
Potency [1]: 14.1 µM (active) | Potency [2]: 12.6 µM (active)

O=C(O)CC1CCC(c2ccc(-c3ccc(Nc4ccc(C(F)(F)F)nc4)cn3)cc2)CC1 (stereo not drawn)
Potency [1]: inactive | activity change, negative = inhibition [2]: -24.6%

O=C(Nc1nccs1)C(c1cc(F)ccc1O)N1Cc2ccccc2C1=O (stereo not drawn)
Potency [1]: inactive | activity change, negative = inhibition [2]: -14.9%

O=C(O)C1=CO[C@@H](O[C@@H]2O[C@H](CO)[C@@H](O)[C@H](O)[C@H]2O)[C@@H]2C(CO)=CC[C@H]12
Potency [1]: inactive | Potency [2]: inactive

CC(=O)Nc1ccc(C(=O)Nc2ccccc2N)cc1
Potency [1]: 7.08 µM (active) | Potency [2]: inactive

O=C(NC[C@H](O)CN1CCc2ccccc2C1)c1cc(NC2COC2)ncn1
Potency [1]: inactive | activity change, negative = inhibition [2]: -13.5%

CC(=NNC(=O)c1cccc(S(=O)(=O)N2CCOCC2)c1)c1cc(Cl)ccc1O
Potency [1]: inactive | activity change, negative = inhibition [2]: -7.45%

CCN(C(=O)c1ccccc1OC)c1cc2c(cc1N1CCNC[C@H]1C)n(C)c(=O)n2C
Potency [1]: inactive | activity change, negative = inhibition [2]: -9.57%

COc1ccc2c(c1)CC[C@@H]1[C@@H]2CC[C@]2(C)[C@@H](NCCCCCCN3C(=O)C=CC3=O)CC[C@@H]12
Potency [1]: inactive | Potency [2]: inactive

CCS(=O)(=O)N1CCC(C(C)n2c(C)c(C(=O)NCc3c(OC)cc(C)[nH]c3=O)c3ccccc32)CC1 (stereo not drawn)
Potency [1]: inactive | activity change, negative = inhibition [2]: -8.61%

CC1Oc2cc(cnc2N)-c2c(nn(C)c2C#N)CN(C)C(=O)c2ccc(F)cc21 (stereo not drawn)
Potency [1]: inactive | activity change, negative = inhibition [2]: -19.3%

O=c1cc(N2CCOCC2)oc2c(-c3ccc4c(c3)OCCO4)csc12
Potency [1]: inactive | activity change, negative = inhibition [2]: -5.73%

OC1CCC([C@H](O)C[C@H]2c3c(F)cccc3-c3cncn32)CC1 (stereo partly drawn)
Potency [1]: inactive | Potency [2]: inactive

COc1ccccc1C(=O)Nc1cc2c(cc1N1CCCCC1)n(C)c(=O)n2C
Potency [1]: inactive | activity change, negative = inhibition [2]: -21.1%

C[C@H]1C[C@@H](n2c(Nc3ccc(OC(F)(F)F)cc3)nc3cc(CCC(=O)O)ccc32)CC(C)(C)C1
Potency [1]: inactive | activity change, negative = inhibition [2]: 2.52%

Cc1c(-c2cnccn2)ssc1=S
Potency [1]: inactive | activity change, negative = inhibition [2]: 3.56%

CC1CCC(n2c3cnccc3c3cnc(Nc4ccc5c(n4)CCN(C(=O)CO)C5)nc32)CC1 (stereo not drawn)
activity change, negative = cytotoxicity [1]: 4.82% [at 11.3 µM] (inactive) | outcome [2]: inactive [at 11.3 µM]

CO[C@H]1/C=C/O[C@@]2(C)Oc3c(C)c(O)c4c(O)c(c(/C=N/N5CCN(C)CC5)c(O)c4c3C2=O)NC(=O)/C(C)=C\C=C\[C@H](C)[C@H](O)[C@@H](C)[C@@H](O)[C@@H](C)[C@H](OC(C)=O)[C@@H]1C
Potency [1]: inactive | activity change, negative = inhibition [2]: -0.679%
